The entries come from a sample that favours hits as a whole.
IDE exosite inh: insulin-degrading enzyme (human) exo-site inhibition | P14735 | purified IDE, FL-6b probe fluorescence polarization; stronger effect = lower value | z-score at 20 µM | 6.3% of 17,000 active;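 active = z-score of -3 or lower, meaning strong loss of probe binding signal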;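 note: His-tagged human IDE residues 42-1019 made in E. coli with 30 nM FL-6b probe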
Target sequence (P14735 42-1019 limits assumed): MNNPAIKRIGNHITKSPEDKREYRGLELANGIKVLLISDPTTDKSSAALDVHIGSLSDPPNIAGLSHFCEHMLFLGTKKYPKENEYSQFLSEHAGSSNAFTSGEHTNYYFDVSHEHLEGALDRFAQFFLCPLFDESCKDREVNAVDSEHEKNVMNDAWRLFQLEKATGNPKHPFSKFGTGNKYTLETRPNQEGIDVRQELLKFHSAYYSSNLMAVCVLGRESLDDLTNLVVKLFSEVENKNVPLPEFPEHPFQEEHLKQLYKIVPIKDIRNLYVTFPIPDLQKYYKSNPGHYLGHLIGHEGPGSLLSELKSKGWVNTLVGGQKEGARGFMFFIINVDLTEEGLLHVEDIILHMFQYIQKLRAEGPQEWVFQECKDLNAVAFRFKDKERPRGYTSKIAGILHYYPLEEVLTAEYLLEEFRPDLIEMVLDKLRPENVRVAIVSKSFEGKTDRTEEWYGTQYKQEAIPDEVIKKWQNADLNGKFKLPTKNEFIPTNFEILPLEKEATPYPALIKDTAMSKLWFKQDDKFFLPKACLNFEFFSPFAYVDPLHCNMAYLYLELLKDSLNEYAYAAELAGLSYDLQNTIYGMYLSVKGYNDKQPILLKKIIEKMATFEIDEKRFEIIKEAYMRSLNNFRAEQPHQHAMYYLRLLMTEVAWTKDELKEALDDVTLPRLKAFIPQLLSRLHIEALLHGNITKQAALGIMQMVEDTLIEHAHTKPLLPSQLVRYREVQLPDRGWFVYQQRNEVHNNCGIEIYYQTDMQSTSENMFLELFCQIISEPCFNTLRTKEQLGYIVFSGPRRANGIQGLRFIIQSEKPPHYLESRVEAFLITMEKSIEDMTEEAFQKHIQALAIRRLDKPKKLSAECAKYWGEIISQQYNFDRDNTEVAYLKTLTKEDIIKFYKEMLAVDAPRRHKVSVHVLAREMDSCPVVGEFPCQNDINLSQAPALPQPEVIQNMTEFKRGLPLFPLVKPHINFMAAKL
Of the large screens only hits and unclear results are named; the others gave an inactive call.

O=C(C[C@H]1C[C@@H]2c3cc(NC(=O)C4CCOCC4)ccc3O[C@@H]2[C@H](CO)O1)NCCN1CCCCC1	none
COc1ccc(-c2ccc([C@@H]3[C@@H](C#N)N(C(=O)NC4CCCCC4)[C@H]3CO)cc2)cc1	none
Cc1cccc(S(=O)(=O)N2CCCCN3[C@@H](CO)[C@@H](c4ccc(C#C[C@H](C)O)cc4)[C@@H]3C2)c1	none
CN1C(=O)c2cc(NS(=O)(=O)c3ccccc3F)ccc2OC[C@@H]2O[C@H](CC(=O)NC3Cc4ccccc4C3)CC[C@H]21	none
C[C@H](NC(=O)[C@H]1[C@H](CO)[C@H]2Cn3c(ccc(-c4ccccc4)c3=O)[C@H]2N1C)c1ccccc1	none
C/C=C/c1ccc([C@@H]2[C@@H](CO)N(C(C)=O)C23CN(C(=O)NC2CCCCC2)C3)cc1	none
O=C(CN1CCOCC1)N1CCCCN2[C@H](CO)[C@H](c3ccc(/C=C/c4ccccc4)cc3)[C@@H]2C1	IDE exosite inh -9.3
COc1cccc(-c2ccc([C@H]3[C@H]4CN(C(=O)C5CCCCC5)CC(=O)N4[C@H]3CO)cc2)c1	IDE exosite inh -3.4
COCC(=O)N1CCCCN2[C@@H](CO)[C@@H](c3ccc(-c4ccc(C)cc4)cc3)[C@@H]2C1	none
CO[C@H]1CC[C@H]2CCOc3c(C#N)cccc3C(=O)N(C)CCCC(=O)N(C)C[C@H]1O2	none
COCC(=O)N1CCC2(CC1)CN(S(C)(=O)=O)[C@H](CO)c1[nH]c3cc(OC)ccc3c12	none
COc1ccc2c3c(n(C)c2c1)[C@H](CO)N(CC1CC1)CC31CN(C(=O)c2ccc3c(c2)OCO3)C1	none
Cc1ccccc1-c1ccc([C@H]2[C@@H](CO)N3CCCCN(S(=O)(=O)c4cn(C)cn4)C[C@H]23)cc1	IDE exosite inh -17
CCC(=O)N1CC(=O)N2[C@H](CO)[C@H](c3ccc(C#Cc4cccc(F)c4)cc3)[C@@H]2C1	IDE exosite inh -7
CCCC(=O)N1CC2(C1)CN(CC1CC1)[C@@H](CO)c1[nH]c3cc(OC)ccc3c12	none
CCC(=O)N1CC(=O)N2[C@@H](CO)[C@H](c3ccc(C#Cc4cccc(F)c4)cc3)[C@@H]2C1	none
CCC(=O)N1[C@H](CO)[C@@H](c2ccccc2)[C@H]1CN(C(C)C)S(C)(=O)=O	none
Cc1cccc(-c2ccc([C@H]3[C@H](CO)N4CCCCN(C(=O)c5cccnc5)C[C@@H]34)cc2)c1	none
COc1cccc(NC(=O)N[C@H]2CC[C@H](CC(=O)N3CCN(C)CC3)O[C@H]2CO)c1	none
N#C[C@H]1[C@@H](c2ccc(-c3ccccc3F)cc2)[C@H](CO)N1C(=O)C1CC1	none
COc1cccc(CN2CC3(CCN(C)CC3)c3c([nH]c4cc(OC)ccc34)[C@H]2CO)c1	none
COCC#Cc1ccc([C@H]2[C@@H](CO)N3CCCCN(C(=O)NC4CCCC4)C[C@@H]23)cc1	none
CCS(=O)(=O)N1CCCCN2[C@H](C1)[C@H](c1ccc(-c3ccccc3C)cc1)[C@@H]2CO	none
N#C[C@@H]1[C@@H](c2ccccc2)[C@@H](CO)N1C(=O)c1cccnc1	none
COc1ccc([C@H]2C/C=C\C[C@@H](c3cccc(Cl)c3)NC(=O)[C@H](c3ccccc3)CC(=O)N2)c(OC)c1	none
O=C(C1CCOCC1)N1C[C@@H]2N[C@H](C1)C2c1ccc(-c2ccncc2)cc1 (stereo partly specified)	none
C[C@H]1CC(=O)NCC/C=C\C[C@H](c2ccc3c(c2)OCO3)NC1=O	none
O=C(c1ccccc1)N1CC(=O)N2[C@H](CO)[C@@H](c3ccc(C#CC4CC4)cc3)[C@H]2C1	none
COc1ccccc1NC(=O)N1C[C@@H]2N[C@H](C1)C2c1ccc(/C=C/c2ccccc2)cc1 (stereo partly specified)	none
CC(=O)N1CC(=O)N2[C@@H](CO)[C@H](c3ccc(-c4cccc(C(=O)N(C)C)c4)cc3)[C@@H]2C1	none
COc1ccccc1S(=O)(=O)N1CC[C@@H]2[C@@H](CO)Nc3ccc(-c4ccc(C#N)cc4)cc3[C@@H]21	none
COc1ccc(-c2ccc([C@@H]3[C@@H](CO)N(C(=O)C4CCCC4)[C@H]3C#N)cc2)cc1	none
COc1ccccc1-c1ccc([C@H]2[C@H]3CN(C(=O)NC4CCCC4)CCCCN3[C@H]2CO)cc1	IDE exosite inh -14
O=C(C1CC1)N1CC(=O)N2[C@H](C1)[C@@H](c1ccc(C#CCc3ccccc3)cc1)[C@@H]2CO	none
CCN(C[C@@H]1N[C@@H](CO)[C@H]1c1ccc(-c2ccccc2)cc1)C(=O)COC	none
COc1ccc(-c2ccc([C@@H]3[C@@H](CO)N4C(=O)CN(C(=O)C5CCC5)C[C@@H]34)cc2)cc1	none
Cn1cnc(S(=O)(=O)N2CCCCN3[C@H](C2)[C@H](c2ccc(-c4ccccc4F)cc2)[C@@H]3CO)c1	none
COc1cccc(NC(=O)N2CC(=O)N3[C@H](CO)[C@H](c4ccc(Br)cc4)[C@H]3C2)c1	none
COc1cccc(-c2ccc([C@H]3[C@H](CO)N4C(=O)CN(C(=O)C5CCCCC5)C[C@@H]34)cc2)c1	IDE exosite inh -5.6
CN(C)CC#Cc1ccc([C@H]2[C@H]3CN(C(=O)Cc4cccnc4)CC(=O)N3[C@H]2CO)cc1	none
O=C(Nc1ccccc1F)N1CC(=O)N2[C@H](CO)[C@@H](c3ccc(-c4cccnc4)cc3)[C@H]2C1	none
N#C[C@H]1[C@H](c2ccc(C#Cc3ccccc3F)cc2)[C@@H](CO)N1C(=O)C1CC1	none
COc1cccc(-c2ccc(C3[C@@H]4CN(C(=O)Nc5ccccc5F)C[C@H]3N4)cc2)c1 (stereo partly specified)	none
COc1cccc(-c2ccc([C@H]3[C@H]4CN(C(=O)c5ccncc5)CC(=O)N4[C@H]3CO)cc2)c1	none
O=C(c1ccncc1)N1C[C@@H]2[C@H](c3ccccc31)[C@H](CO)N2C(=O)CN1CCOCC1	none
COc1ccc2c3c(n(C)c2c1)[C@@H](CO)N(Cc1ccc(Cl)cc1)CC31CCN(CC2CC2)CC1	none
C[C@@H]1CC(=O)N[C@@H](c2ccccc2)C/C=C\C[C@H](c2ccc3c(c2)OCO3)NC1=O	none
O=C(Nc1cccc(F)c1)N1CC(=O)N2[C@H](CO)[C@H](c3ccc(C#Cc4cccnc4)cc3)[C@H]2C1	none
CC(=O)N1CCCCN2[C@H](CO)[C@H](c3ccc(-c4cccc(C(=O)N(C)C)c4)cc3)[C@H]2C1	none
Cc1ccccc1S(=O)(=O)N1CCCCN2[C@H](C1)[C@H](c1ccc(-c3cncnc3)cc1)[C@@H]2CO	none
Cc1ccccc1-c1ccc([C@H]2[C@@H](CO)N3CCCCN(C(=O)CN4CCOCC4)C[C@H]23)cc1	IDE exosite inh -9.9
Cc1cccc(-c2ccc(C3[C@@H]4CN(C(=O)Cc5ccncc5)C[C@H]3N4)cc2)c1 (stereo partly specified)	none
CCCNC(=O)N1CC(=O)N2[C@H](CO)[C@H](c3ccc(-c4ccncc4)cc3)[C@@H]2C1	none
O=S(=O)(c1cccs1)N1CCCCN2[C@@H](CO)[C@@H](c3ccc(/C=C/c4ccccc4)cc3)[C@@H]2C1	IDE exosite inh -3.2
Cn1cnc(S(=O)(=O)N2CCCCN3[C@H](C2)[C@H](c2ccc(-c4ccc(F)cc4)cc2)[C@@H]3CO)c1	none
COc1cccc(C(=O)Nc2ccc3c(c2)C(=O)N(C)[C@H]2CC[C@@H](CC(=O)N[C@@H](C)c4ccccc4)O[C@@H]2CO3)c1	IDE exosite inh -7
COc1ccc(-c2ccc([C@@H]3[C@@H](C#N)N(C(=O)C4CCC4)[C@H]3CO)cc2)cc1	none
COc1ccc(NC(=O)N2CCCCN3[C@H](CO)[C@@H](c4ccc(-c5ccccc5C)cc4)[C@H]3C2)cc1	none
N#C[C@@H]1[C@H](c2ccc(C#Cc3ccccc3F)cc2)[C@H](CO)N1C(=O)C1CCC1	none
O=C(NC1CCCCC1)N1CC(=O)N2[C@@H](CO)[C@H](c3ccc(-c4ccccc4)cc3)[C@@H]2C1	none
